We go through five compounds from PubChem BioAssay (EPA / NIEHS).

The nature of assay [1]: ATG_GRE_CIS: Attagene CIS-FACTORIAL HepG2 Assay for human Glucocorticoid Response Elements (GRE) (AID 2282947). The note with it: HepG2 GRE cis-reporter, Attagene multiplex mRNA; actives raise or lower the signal. In short, it runs like this: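 Transiently transfected HepG2 cells carrying GRE cis-reporter units (endogenous TF activity) dosed 24 h; reporter mRNA quantified by RT-PCR, 6-FAM labelling, HpaI digestion and capillary electrophoresis. Bidirectional fit versus DMSO baseline.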

Assay [2] in a line: ATG_ISRE_CIS: Attagene CIS-FACTORIAL HepG2 Assay for human Interferon Regulatory Factor 1 (IRF1) binding to an Interferon-Stimulated Response Element (ISRE) (AID 2282948). The note with it: HepG2 ISRE cis-reporter (Attagene), mRNA transcription readout; actives raise or lower the signal. An outline of the steps: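 HepG2 cells transiently transfected with multiplexed cis-promoter reporter units; after 24 h compound exposure, reporter mRNA quantified by RT-PCR, FAM labelling, HpaI digestion and capillary electrophoresis. Bidirectional fit versus DMSO baseline.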

Assay [3] can be described thus: ATG_M_32_CIS: Attagene CIS-FACTORIAL HepG2 Assay for M32 Transcription Factor (Internal Marker) (AID 2282949).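 Also: background control marker of the multiplexed CIS panel rather than a real target.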 As to conditions: HepG2 Attagene cis-factorial M32 reporter, mRNA; actives raise or lower the signal. An outline of the steps: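 Fluorescent capillary electrophoresis peaks of HpaI-digested, FAM-labelled RT-PCR reporter products give the signal. Source: transiently transfected human liver HepG2 cells, 24 h after chemical dosing; bidirectional fitting against DMSO.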

The nature of assay [4]: ATG_M_06_CIS: Attagene CIS-FACTORIAL HepG2 Assay for M06 Transcription Factor (Internal Marker) (AID 2282950). The note with it: HepG2 Attagene CIS-FACTORIAL M06 internal marker reporter; actives raise or lower the signal. In short, it runs like this:
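Cells (HepG2, transiently carrying cis-driven reporter units) receive chemical for 24 h before RNA isolation. Reporter cDNA is PCR-amplified, FAM-labelled by primer extension, HpaI-digested and sized on a capillary analyser.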

In assay [5] the target is Hypoxia-inducible factor 1-alpha (Homo sapiens) (UniProt Q16665). Description: ATG_HIF1a_CIS: Attagene CIS-FACTORIAL HepG2 Assay for human Hypoxia Inducible Factor 1 (HIF1A) (AID 2282951). As to conditions: HepG2 Attagene cis-factorial HIF1a reporter transcription; actives raise or lower the signal. In short, it runs like this:
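Transient MRTU transfection of human HepG2 liver cells, 24 h compound treatment, then total RNA isolation, oligo(dT) reverse transcription, PCR amplification, fluorescent labelling and capillary electrophoresis of reporter fragments. Gain or loss relative to DMSO.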

Assay [6] deals with Hepatocyte nuclear factor 6 (Homo sapiens) (UniProt Q9UBC0). The assay can be described thus: ATG_HNF6_CIS: Attagene CIS-FACTORIAL HepG2 Assay for human Hepatocyte Nuclear Factor 6 (HNF6) (AID 2282952). As to conditions: HepG2 Attagene cis-factorial HNF6 reporter transcription; actives raise or lower the signal. An outline of the steps: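 Transiently transfected HepG2 cells expressing cis-regulated reporter transcription units were exposed to chemical for 24 h in a 24-well format. Reporter transcript abundance was determined by fluorescence capillary electrophoresis.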

The target of assay [7] is Heat shock factor protein 1 (Homo sapiens) (UniProt Q00613). The assay can be described thus: ATG_HSE_CIS: Attagene CIS-FACTORIAL HepG2 Assay for human Heat Shock Transcription Factor 1 (HSE) (AID 2282953). As to conditions: HepG2 HSE cis-reporter, Attagene RNA transcription; actives raise or lower the signal. An outline of the steps: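 Liver-derived HepG2 cells carry transiently introduced multiple reporter units governed by cis promoters. Reporter RNA measured 24 h post-dose through reverse transcription, PCR amplification, fluorescent labelling and capillary electrophoresis, normalised to DMSO.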

The nature of assay [8]: ATG_MRE_CIS: Attagene CIS-FACTORIAL HepG2 Assay for human Metal Responsive Element (MRE) (AID 2282954). The note with it: HepG2 MRE cis-reporter transcription, Attagene multiplex; actives raise or lower the signal. In short, it runs like this:
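HepG2 cells transiently transfected with cis-element-driven reporter units; mRNA measured 24 h after dosing. Reporter transcripts quantified by RT-PCR, FAM labelling, HpaI digestion and capillary electrophoresis; bidirectional fit versus DMSO.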

The target in assay [9] is Paired box protein Pax-6 (Homo sapiens) (UniProt P26367). Description: ATG_Pax6_CIS: Attagene CIS-FACTORIAL HepG2 Assay for human Paired Box 6 (PAX6) (AID 2282956). As to conditions: HepG2 CIS-FACTORIAL PAX6 reporter transcription, RNA readout; actives raise or lower the signal. In short, it runs like this: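 HepG2 cells transiently transfected with multiplexed cis-promoter reporter units (endogenous TF activity) were dosed for 24 h. Reporter mRNA was quantified by RT-PCR, 6-FAM labeling, HpaI digestion and capillary electrophoresis; bidirectional fitting versus DMSO baseline.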

A short description of assay [10]: ATG_PXRE_CIS: Attagene CIS-FACTORIAL HepG2 Assay for human Pregnane X Receptor Element (PXRE) (AID 2282957). As to conditions: HepG2 Attagene CIS-FACTORIAL PXRE reporter, mRNA; actives raise or lower the signal. In short, it runs like this: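 Cis-element reporter mRNA in human hepatoma HepG2 cells is measured 24 h post-dosing by RT-PCR, primer-extension labeling and capillary electrophoresis; gain or loss of signal is fitted relative to DMSO.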

The nature of assay [11]: ATG_PPRE_CIS: Attagene CIS-FACTORIAL HepG2 Assay for human Peroxisome Proliferator-activated Response Element (PPRE) (AID 2282958). The note with it: HepG2 PPRE cis-element reporter, Attagene transcription factor profiling; actives raise or lower the signal. In short, it runs like this:
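HepG2, transient MRTU transfection (cis promoter elements, endogenous TFs). 24 h dosing. RNA → oligo(dT) RT → PCR → 6-FAM primer extension → HpaI digest → CE. Bidirectional fit vs DMSO.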

The nature of assay [12]: ATG_RORE_CIS: Attagene CIS-FACTORIAL HepG2 Assay for human RAR-related Orphan Receptor Element (RORE) (AID 2282959). The note with it: HepG2 Attagene cis-factorial RORE reporter, mRNA; actives raise or lower the signal. In short, it runs like this:
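Transient MRTU transfection of human HepG2 liver cells (FuGene 6); 24 h compound exposure; TriZol RNA, oligo(dT) RT, PCR, FAM labeling, HpaI cut, CE fragment analysis. DMSO = negative control/baseline.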

Assay [13] is described as follows: ATG_Sox_CIS: Attagene CIS-FACTORIAL HepG2 Assay for human SRY-box transcription factor (SOX) (AID 2282960). The note with it: HepG2 Attagene cis-factorial SOX reporter, mRNA; actives raise or lower the signal. An outline of the steps: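 Endogenous factor activity in human liver HepG2 cells carrying transfected cis-regulated reporter units. RNA taken 24 h post-dose, reverse-transcribed, PCR-amplified and sized by capillary electrophoresis. Gain or loss of signal fitted relative to DMSO.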

Assay [14] is described as follows: ATG_SREBP_CIS: Attagene CIS-FACTORIAL HepG2 Assay for human Sterol Regulatory Element Binding (SREBP) (AID 2282962). The note with it: HepG2 Attagene cis-factorial SREBP reporter, mRNA; actives raise or lower the signal. An outline of the steps:
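HepG2 cells transiently transfected with multiplexed cis-element reporter units report endogenous transcription factor activity. After 24 h of chemical exposure, reporter mRNA was quantified by RT-PCR, 6-FAM labelling, HpaI digestion and capillary electrophoresis; bidirectional fits used DMSO as baseline.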

Assay [15] deals with Signal transducer and activator of transcription 3 (Homo sapiens) (UniProt P40763). The assay can be described thus: ATG_STAT3_CIS: Attagene CIS-FACTORIAL HepG2 Assay for human Signal Transducer and Activator of Transcription 3 (STAT3) (AID 2282963). The note with it: HepG2, Attagene cis-factorial STAT3 reporter transcription; actives raise or lower the signal. An outline of the steps: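 HepG2 cells transiently transfected with multiple cis-element-driven reporter units report endogenous transcription factor activity. After 24 h compound exposure, reporter mRNA is measured by RT-PCR, 6-FAM labelling, HpaI digestion and capillary electrophoresis. Fitted bidirectionally versus DMSO.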

A short description of assay [16]: ATG_TA_CIS: Attagene CIS-FACTORIAL HepG2 Assay for human TA Basal Promoter (AID 2282964). The note with it: HepG2 Attagene CIS-factorial TA basal promoter reporter; actives raise or lower the signal. An outline of the steps: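 Background internal-marker endpoint from a 52-component HepG2 cis-reporter panel. Cells treated 24 h; reporter transcripts quantified via RT-PCR and CE fluorescence against DMSO baseline.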

Assay [17] in a line: ATG_TCF_b_cat_CIS: Attagene CIS-FACTORIAL HepG2 Assay for human T-Cell-Factor with beta-catenin (TCF/b-cat) (AID 2282965). As to conditions: HepG2 TCF/beta-catenin cis-reporter transcription, actives raise or lower the signal. In short, it runs like this:
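HepG2, transient MRTU transfection, cis-element-driven reporters (endogenous TFs). 24 h compound exposure. Readout: reporter mRNA by RT-PCR + 6-FAM primer extension, HpaI digest, capillary electrophoresis. Gain/loss fit vs DMSO baseline.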

Assay [18] addresses Transcription factor Sp1 (Homo sapiens) (UniProt P08047). Description: ATG_Sp1_CIS: Attagene CIS-FACTORIAL HepG2 Assay for human Specificity Protein 1 (Sp1) (AID 2282961). As to conditions: HepG2 Sp1 cis-reporter transcription, actives raise or lower the signal. In short, it runs like this: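 Transient MRTU-transfected HepG2, 24 h compound exposure. Total RNA → oligo(dT) RT → PCR of reporter → 6-FAM primer extension → HpaI digest → CE. Endpoint fitted both directions vs DMSO.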

The source made the active and inactive calls. The calls were made as follows: active = hit-call score of the fitted dose curve at least 0.9, where 1 is the maximum; inactive = score below 0.9.

Chain of Signal transducer and activator of transcription 3 (Homo sapiens) (P40763 whole entry, looked up): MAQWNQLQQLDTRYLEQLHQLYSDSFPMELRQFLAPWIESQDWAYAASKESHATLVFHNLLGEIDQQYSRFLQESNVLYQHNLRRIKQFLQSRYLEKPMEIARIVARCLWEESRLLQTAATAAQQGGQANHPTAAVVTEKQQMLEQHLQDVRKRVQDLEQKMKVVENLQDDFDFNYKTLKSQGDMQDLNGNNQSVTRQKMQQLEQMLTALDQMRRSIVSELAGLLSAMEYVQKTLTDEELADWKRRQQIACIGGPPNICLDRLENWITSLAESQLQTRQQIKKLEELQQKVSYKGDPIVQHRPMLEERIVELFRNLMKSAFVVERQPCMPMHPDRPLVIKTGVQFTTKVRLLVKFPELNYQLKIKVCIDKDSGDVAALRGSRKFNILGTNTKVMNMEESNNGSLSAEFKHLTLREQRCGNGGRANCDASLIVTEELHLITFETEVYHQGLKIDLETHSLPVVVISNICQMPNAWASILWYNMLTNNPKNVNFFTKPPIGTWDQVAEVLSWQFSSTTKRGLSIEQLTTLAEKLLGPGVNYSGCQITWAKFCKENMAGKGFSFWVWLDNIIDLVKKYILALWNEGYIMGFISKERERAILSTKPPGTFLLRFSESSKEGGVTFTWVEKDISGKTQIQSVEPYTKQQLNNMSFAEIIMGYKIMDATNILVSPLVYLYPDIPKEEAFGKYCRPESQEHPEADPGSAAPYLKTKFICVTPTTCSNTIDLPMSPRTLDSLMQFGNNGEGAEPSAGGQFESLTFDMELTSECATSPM
Chain of Heat shock factor protein 1 (Homo sapiens) (Q00613 whole entry, looked up): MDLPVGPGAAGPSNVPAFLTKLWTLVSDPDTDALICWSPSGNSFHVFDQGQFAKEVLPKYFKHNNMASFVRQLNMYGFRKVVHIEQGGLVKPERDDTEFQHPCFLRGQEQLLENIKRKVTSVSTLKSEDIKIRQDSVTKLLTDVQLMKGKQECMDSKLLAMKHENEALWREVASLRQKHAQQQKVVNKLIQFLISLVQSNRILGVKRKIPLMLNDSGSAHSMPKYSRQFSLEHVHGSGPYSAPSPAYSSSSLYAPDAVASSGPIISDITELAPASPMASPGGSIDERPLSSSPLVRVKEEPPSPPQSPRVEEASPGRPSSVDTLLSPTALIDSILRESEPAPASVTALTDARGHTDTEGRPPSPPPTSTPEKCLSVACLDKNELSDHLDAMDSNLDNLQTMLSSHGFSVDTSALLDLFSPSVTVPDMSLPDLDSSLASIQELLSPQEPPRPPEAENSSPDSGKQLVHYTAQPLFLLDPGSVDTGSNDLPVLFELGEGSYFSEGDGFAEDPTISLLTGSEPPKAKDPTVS
Chain of Hepatocyte nuclear factor 6 (Homo sapiens) (Q9UBC0 whole entry, looked up): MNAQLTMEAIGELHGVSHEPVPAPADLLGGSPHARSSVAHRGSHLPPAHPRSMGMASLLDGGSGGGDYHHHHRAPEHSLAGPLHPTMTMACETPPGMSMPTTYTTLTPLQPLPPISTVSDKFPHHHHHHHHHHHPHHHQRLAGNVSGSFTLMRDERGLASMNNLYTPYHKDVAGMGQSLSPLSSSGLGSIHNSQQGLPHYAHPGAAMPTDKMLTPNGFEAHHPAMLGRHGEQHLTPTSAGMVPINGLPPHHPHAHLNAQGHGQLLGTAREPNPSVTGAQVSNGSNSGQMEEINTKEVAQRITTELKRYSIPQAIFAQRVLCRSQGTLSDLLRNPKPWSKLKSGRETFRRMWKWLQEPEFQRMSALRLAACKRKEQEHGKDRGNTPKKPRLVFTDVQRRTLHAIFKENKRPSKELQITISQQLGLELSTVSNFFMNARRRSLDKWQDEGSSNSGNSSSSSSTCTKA
Chain of Paired box protein Pax-6 (Homo sapiens) (P26367 whole entry, looked up): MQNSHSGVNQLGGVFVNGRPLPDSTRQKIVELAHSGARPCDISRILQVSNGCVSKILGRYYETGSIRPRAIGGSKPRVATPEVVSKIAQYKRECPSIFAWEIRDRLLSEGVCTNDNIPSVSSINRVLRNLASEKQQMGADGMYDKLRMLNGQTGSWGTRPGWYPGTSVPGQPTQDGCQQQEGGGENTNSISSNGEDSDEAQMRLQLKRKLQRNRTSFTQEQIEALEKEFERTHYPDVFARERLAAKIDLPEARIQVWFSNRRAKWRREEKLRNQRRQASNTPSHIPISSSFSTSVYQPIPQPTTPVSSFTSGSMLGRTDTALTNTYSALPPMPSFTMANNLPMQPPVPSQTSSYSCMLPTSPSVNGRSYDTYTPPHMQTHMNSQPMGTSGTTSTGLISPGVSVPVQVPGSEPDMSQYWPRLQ
Chain of Hypoxia-inducible factor 1-alpha (Homo sapiens) (Q16665 whole entry, looked up, the tested form may be a part): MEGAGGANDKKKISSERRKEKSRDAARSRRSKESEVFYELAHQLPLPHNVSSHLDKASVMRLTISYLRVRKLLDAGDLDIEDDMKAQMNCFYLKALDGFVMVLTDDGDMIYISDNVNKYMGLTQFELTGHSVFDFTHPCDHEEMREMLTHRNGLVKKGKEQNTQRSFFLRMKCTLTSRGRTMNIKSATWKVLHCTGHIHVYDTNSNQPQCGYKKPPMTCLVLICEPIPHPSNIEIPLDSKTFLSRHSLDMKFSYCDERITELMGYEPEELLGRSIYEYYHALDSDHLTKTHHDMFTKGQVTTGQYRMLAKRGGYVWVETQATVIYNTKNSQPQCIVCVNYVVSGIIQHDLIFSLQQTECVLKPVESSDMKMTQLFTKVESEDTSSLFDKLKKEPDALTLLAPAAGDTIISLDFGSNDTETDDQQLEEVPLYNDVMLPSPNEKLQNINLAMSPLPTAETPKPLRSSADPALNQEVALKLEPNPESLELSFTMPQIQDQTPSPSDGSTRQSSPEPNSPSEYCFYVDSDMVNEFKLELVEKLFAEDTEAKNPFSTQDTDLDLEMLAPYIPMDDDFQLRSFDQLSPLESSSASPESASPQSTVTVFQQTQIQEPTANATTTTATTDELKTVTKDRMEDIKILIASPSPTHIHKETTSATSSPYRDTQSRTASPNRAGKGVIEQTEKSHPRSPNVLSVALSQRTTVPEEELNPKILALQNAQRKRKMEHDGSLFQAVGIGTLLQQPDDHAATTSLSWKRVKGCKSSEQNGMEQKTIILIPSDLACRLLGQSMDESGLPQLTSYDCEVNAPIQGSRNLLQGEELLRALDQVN
Chain of Transcription factor Sp1 (Homo sapiens) (P08047 whole entry, looked up): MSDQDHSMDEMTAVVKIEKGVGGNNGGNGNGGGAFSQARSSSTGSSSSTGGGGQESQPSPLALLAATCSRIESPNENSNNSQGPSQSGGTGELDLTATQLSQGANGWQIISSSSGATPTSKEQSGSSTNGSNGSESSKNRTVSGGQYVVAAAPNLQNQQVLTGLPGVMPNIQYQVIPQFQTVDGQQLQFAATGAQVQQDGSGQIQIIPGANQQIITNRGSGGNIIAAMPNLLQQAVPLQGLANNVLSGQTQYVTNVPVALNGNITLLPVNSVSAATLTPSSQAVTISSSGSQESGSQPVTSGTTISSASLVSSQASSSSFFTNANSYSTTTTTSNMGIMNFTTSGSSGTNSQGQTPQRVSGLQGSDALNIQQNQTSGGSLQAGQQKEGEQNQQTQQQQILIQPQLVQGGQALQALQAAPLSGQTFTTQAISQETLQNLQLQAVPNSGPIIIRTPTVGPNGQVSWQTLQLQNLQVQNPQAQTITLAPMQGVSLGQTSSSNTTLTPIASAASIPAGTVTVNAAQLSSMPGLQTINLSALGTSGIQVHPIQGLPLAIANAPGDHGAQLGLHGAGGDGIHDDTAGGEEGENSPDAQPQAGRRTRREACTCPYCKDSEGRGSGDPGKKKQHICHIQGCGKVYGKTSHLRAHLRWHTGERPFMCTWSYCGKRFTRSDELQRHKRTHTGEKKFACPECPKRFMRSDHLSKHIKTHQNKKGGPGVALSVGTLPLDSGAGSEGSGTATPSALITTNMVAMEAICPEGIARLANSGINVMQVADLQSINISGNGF

For `CNC(=S)NN`, the result in [1], in [2], in [3], in [4], in assay [5] and in assay [6] was inactive. Also, the outcome in assay [7], in assay [8], in [9], in assay [10], in [11] and in assay [12] was inactive. Also, the compound was called inactive in [13], in assay [14], in assay [15], in [16] and in assay [17].

As to `COc1ccc(-c2coc3cc(O)ccc3c2=O)cc1`, the compound was called inactive in assay [1], in assay [2], in assay [3], in [4], in assay [5] and in [6]. Also, the outcome in assay [8], in assay [9], in assay [13], in [18], in [14] and in [15] was inactive. The compound was classed as inactive in [17]. For the same compound, the concentration at half-maximal activity (AC50) (in general, the midpoint of the concentration-response curve, whichever way the signal moves) in assay [10] is 11.3 µM (active).

With `O=C(Nc1ccccc1SSc1ccccc1NC(=O)c1ccccc1)c1ccccc1`, the call in [1], in assay [2], in [3], in assay [4], in [5] and in assay [6] was inactive. The outcome in assay [8], in assay [9], in [13], in assay [14], in assay [15] and in assay [16] was inactive. Further, the compound was called inactive in assay [17]. Also, the half-maximal activity concentration (AC50) in assay [7] was 47.1 µM (active); in assay [10] it was 4.44 µM (active); in assay [12] it was 2.56 µM (active).

With `CC(CC=O)CCCC(C)(C)O` (stereo not drawn), the call in assay [1], in assay [2], in assay [3], in assay [4], in [5] and in [6] was inactive. For the same compound, the outcome in assay [7], in [8], in assay [9], in assay [12], in assay [13] and in [14] was inactive. The compound was called inactive in assay [15] and in assay [17]. The half-maximal activity concentration (AC50) in assay [10] is 41.2 µM (active).

With `O=c1c2ccccc2oc2ccccc12`, the call in assay [1], in assay [2], in assay [3], in assay [4], in assay [5] and in assay [6] was inactive. The compound was classed as inactive in assay [8], in assay [9], in assay [12], in assay [13], in [18] and in assay [14]. The compound was called inactive in assay [15], in assay [16] and in assay [17]. The AC50 in assay [10] is 27.1 µM (active).
